# Laboratory results reported in ChEMBL document CHEMBL3433997, “St. Jude Leishmania screening dataset” (2016).
# Values joined by “and” are separate entries in the source; they are usually repeats but may differ in a detail not shown here. Equal values may be shown once.
# Target: Hexose transporter 1 (Plasmodium falciparum) (UniProt O97467)
# Assay: ST_JUDE_LEISH: Cytotoxicity at 2uM final concentration against transgenic Leishmania Mexicana promastigotes LmPfHT that are glucose transport deficient and complemented with the Plasmodium falciparum hexose transporter. Activity is measured by DNA content using SYBR green in vitro
# Format: functional
row,Compound,inhibition
1,CC(C)CNCc1ccc(-c2cccc(CN(C(=O)Nc3ccccc3)C3CCN(Cc4ccccc4)CC3)c2)cc1,-0.02%
2,CC[C@H]1CN2CC[C@H]1C[C@H]2[C@H](O)c1cc(-c2ccc(OC(F)(F)F)cc2)nc2ccc(OC)cc12,2.38%
3,O=C(/C=C/c1c(Cl)cccc1Cl)NC1CCC(CN2C3CCC2CC(c2c[nH]c4ccccc24)C3)CC1 (stereo not drawn),1.89%
4,Cc1[nH]c2ccccc2c1C1=CCN(CCCCC23CCCc4cccc(c42)NC3=O)CC1 (stereo not drawn),2.98%
5,O=C(/C=C/c1ccc(Cl)c(Cl)c1)Nc1cccc(CN2CCC(c3c[nH]c4ccccc34)CC2)c1,6.99%
6,Cc1cc(C2CCCCN2C)ccc1-c1ccc(C(=O)N2CCc3cc4c(cc32)C2(CCN(C)CC2)CO4)cc1 (stereo not drawn),0.31%
7,COC(=O)c1ccc(CC(C)NCC(O)c2cccc(OCc3ccccc3)c2)cc1 (stereo not drawn),7.31%
8,CC(=O)N(Cc1ccc(-c2ccc(CNCCc3ccccc3)cc2)cc1)C1CCN(Cc2ccccc2)CC1,1.69%
9,CN(c1ccnc(Nc2ccc(CS(C)(=O)=O)cc2)n1)C1CCN(Cc2ccccc2)CC1,2.62%
10,Cc1[nH]c2cc(Cl)ccc2c1C1=CCN(CCCCC2(C)C(=O)Nc3ccccc32)CC1 (stereo not drawn),0.91%
11,O=C(Nc1cc(C(F)(F)F)cc(C(F)(F)F)c1)c1cc(Cl)ccc1O,7.96%
12,Cc1cc(NC(=O)[C@H](CC(C)C)Nc2ccc(C#N)c3ccccc23)ccc1F,2.4%
13,CCN1CC=C(c2c[nH]c3ccccc23)CC1,1.07%
14,Oc1ccccc1CNCC(O)c1cc(C(F)(F)F)cc(C(F)(F)F)c1 (stereo not drawn),5.51%
15,O=C(/C=C/c1ccc(Cl)c(Cl)c1)NC1CCC(CN2CCC(c3c[nH]c4ccccc34)C(O)C2)CC1 (stereo not drawn),3.72%
16,O=C(NCCC1CCN(CCc2c[nH]c3ccccc23)CC1)Nc1ccc(Cl)c(Cl)c1,2.49%
17,O=C(/C=C/c1ccc(Cl)c(Cl)c1)NC1CCC(CN2CCC(c3c[nH]c4cc(O)ccc34)CC2)CC1 (stereo not drawn),0.88%
18,O=C(/C=C/c1cc(C(F)(F)F)ccc1F)NC1CCC(CN2CCC(c3c[nH]c4ccccc34)CC2)CC1 (stereo not drawn),5.67%
19,CN1CC(c2ccc(Cl)c(Cl)c2)OC1=N (stereo not drawn),0.23%
20,CCCc1c(C(=O)NC2CCC(CN3CCC(c4c[nH]c5ccccc45)CC3)CC2)cnn1-c1c(Cl)cc(Cl)cc1Cl (stereo not drawn),3.29%

row,Compound,inhibition
1,COC(=O)c1ccc(CC(C)NCC(O)c2ccccc2Cl)cc1 (stereo not drawn),0.22%
2,CC[C@H]1CN2CC[C@@H]1C[C@H]2[C@H](O)c1cc(N2CCSCC2)nc2ccc(OC)cc12,3.67%
3,COc1cc(C(=O)NC2CCC(CN3CCC(c4c[nH]c5ccccc45)CC3)CC2)cc(Cl)n1 (stereo not drawn),-0.71%
4,OC(CNC12CC3CC(CC(C3)C1)C2)c1cccc(C(F)(F)F)c1 (stereo not drawn),-1.19%
5,COc1cc2c(c(OC)c1OC)C[C@H]1c3c(cc4c(c3-2)OCO4)CCN1C,1.49%
6,O=C(c1ccccc1)C1CC1CN1CC=C(c2c[nH]c3ccccc23)CC1 (stereo not drawn),0.92%
7,CC(C)CNCc1cccc(-c2cccc(CN(C(=O)c3cccs3)C3CCN(Cc4ccccc4)CC3)c2)c1,7.75%
8,CCCCCCCc1cc(=O)c2ccccc2[nH]1,3.61%
9,CCCCC/C=C/C(=O)NC1CCC(CN2CCC(c3c[nH]c4ccccc34)CC2)CC1 (stereo not drawn),2.43%
10,COC(=O)/C=C/c1ccc(CC(C)NCC(O)c2cccc(Cl)c2)cc1 (stereo not drawn),-0.19%
11,O=C(/C=C/c1cc(C(F)(F)F)ccc1F)N1CCC(CN2CCC(c3c[nH]c4ccccc34)CC2)CC1,1.34%
12,COCCNCc1ccc(-c2ccc(CN(C(=O)Nc3ccccc3)C3CCN(Cc4ccccc4)CC3)cc2)cc1,4.93%
13,O=C(NC1CCC(CN2CCC(c3c[nH]c4ccccc34)CC2)CC1)c1cc2ccccc2s1 (stereo not drawn),0.46% and 1.62%
14,CCOC(=O)c1c(C)n(C2CCCCCC2)c2cc(Br)c(O)cc12,0.67%
15,CC(=O)N(Cc1cccc(-c2ccc(CNCCc3ccccc3)cc2)c1)C1CCN(Cc2ccccc2)CC1,5.39%
16,O=C(/C=C/c1ccc(Cl)c(Cl)c1)N1CCC(CN2CCC(c3c[nH]c4ccc(O)cc34)CC2)CC1,-0.44%
17,Cc1ccc2c(C3=CCN(CCCCC4(C)C(=O)Nc5ccccc54)CC3)c(C)[nH]c2c1 (stereo not drawn),0.34%
18,CCC1(C)CC(CCNCc2ccccc2O)(c2ccc(F)cc2)CCO1 (stereo not drawn),1.85%
19,NC(=O)c1ccc2[nH]cc(C3CCN(CC4CCC(NC(=O)/C=C/c5ccc(Cl)c(Cl)c5)CC4)CC3)c2c1 (stereo not drawn),-1.26% and 2.22%

# Target: Glucose transporter (Leishmania mexicana) (UniProt O61059)
# Assay: ST_JUDE_LEISH: Cytotoxicity at 2uM final concentration against transgenic Leishmania Mexicana promastigotes LmGT2 that are glucose transport deficient and complemented with the L. Mexicana glucose transporter 2. Activity is measured by DNA content using SYBR green in vitro
# Format: functional
row,Compound,inhibition
1,CC(C)CNCc1ccc(-c2cccc(CN(C(=O)Nc3ccccc3)C3CCN(Cc4ccccc4)CC3)c2)cc1,-1.04%
2,CC[C@H]1CN2CC[C@H]1C[C@H]2[C@H](O)c1cc(-c2ccc(OC(F)(F)F)cc2)nc2ccc(OC)cc12,3.6%
3,O=C(/C=C/c1c(Cl)cccc1Cl)NC1CCC(CN2C3CCC2CC(c2c[nH]c4ccccc24)C3)CC1 (stereo not drawn),-0.2%
4,Cc1[nH]c2ccccc2c1C1=CCN(CCCCC23CCCc4cccc(c42)NC3=O)CC1 (stereo not drawn),2.47%
5,O=C(/C=C/c1ccc(Cl)c(Cl)c1)Nc1cccc(CN2CCC(c3c[nH]c4ccccc34)CC2)c1,5.33%
6,Cc1cc(C2CCCCN2C)ccc1-c1ccc(C(=O)N2CCc3cc4c(cc32)C2(CCN(C)CC2)CO4)cc1 (stereo not drawn),1.11%
7,COC(=O)c1ccc(CC(C)NCC(O)c2cccc(OCc3ccccc3)c2)cc1 (stereo not drawn),8.15%
8,CC(=O)N(Cc1ccc(-c2ccc(CNCCc3ccccc3)cc2)cc1)C1CCN(Cc2ccccc2)CC1,1.11%
9,CN(c1ccnc(Nc2ccc(CS(C)(=O)=O)cc2)n1)C1CCN(Cc2ccccc2)CC1,1.21%
10,Cc1[nH]c2cc(Cl)ccc2c1C1=CCN(CCCCC2(C)C(=O)Nc3ccccc32)CC1 (stereo not drawn),1.15%
11,O=C(Nc1cc(C(F)(F)F)cc(C(F)(F)F)c1)c1cc(Cl)ccc1O,8.03%
12,Cc1cc(NC(=O)[C@H](CC(C)C)Nc2ccc(C#N)c3ccccc23)ccc1F,-0.16%
13,CCN1CC=C(c2c[nH]c3ccccc23)CC1,0.73%
14,Oc1ccccc1CNCC(O)c1cc(C(F)(F)F)cc(C(F)(F)F)c1 (stereo not drawn),4.91%
15,O=C(/C=C/c1ccc(Cl)c(Cl)c1)NC1CCC(CN2CCC(c3c[nH]c4ccccc34)C(O)C2)CC1 (stereo not drawn),4.19%
16,O=C(NCCC1CCN(CCc2c[nH]c3ccccc23)CC1)Nc1ccc(Cl)c(Cl)c1,3%
17,O=C(/C=C/c1ccc(Cl)c(Cl)c1)NC1CCC(CN2CCC(c3c[nH]c4cc(O)ccc34)CC2)CC1 (stereo not drawn),-0.33%
18,O=C(/C=C/c1cc(C(F)(F)F)ccc1F)NC1CCC(CN2CCC(c3c[nH]c4ccccc34)CC2)CC1 (stereo not drawn),6.74%
19,CN1CC(c2ccc(Cl)c(Cl)c2)OC1=N (stereo not drawn),-0.89%
20,CCCc1c(C(=O)NC2CCC(CN3CCC(c4c[nH]c5ccccc45)CC3)CC2)cnn1-c1c(Cl)cc(Cl)cc1Cl (stereo not drawn),3.07%

row,Compound,inhibition
1,COC(=O)c1ccc(CC(C)NCC(O)c2ccccc2Cl)cc1 (stereo not drawn),1.21%
2,CC[C@H]1CN2CC[C@@H]1C[C@H]2[C@H](O)c1cc(N2CCSCC2)nc2ccc(OC)cc12,-0.01%
3,COc1cc(C(=O)NC2CCC(CN3CCC(c4c[nH]c5ccccc45)CC3)CC2)cc(Cl)n1 (stereo not drawn),2.31%
4,OC(CNC12CC3CC(CC(C3)C1)C2)c1cccc(C(F)(F)F)c1 (stereo not drawn),-0.45%
5,COc1cc2c(c(OC)c1OC)C[C@H]1c3c(cc4c(c3-2)OCO4)CCN1C,1.06%
6,O=C(c1ccccc1)C1CC1CN1CC=C(c2c[nH]c3ccccc23)CC1 (stereo not drawn),8.35%
7,CC(C)CNCc1cccc(-c2cccc(CN(C(=O)c3cccs3)C3CCN(Cc4ccccc4)CC3)c2)c1,6.04%
8,CCCCCCCc1cc(=O)c2ccccc2[nH]1,1.21%
9,CCCCC/C=C/C(=O)NC1CCC(CN2CCC(c3c[nH]c4ccccc34)CC2)CC1 (stereo not drawn),4.05%
10,COC(=O)/C=C/c1ccc(CC(C)NCC(O)c2cccc(Cl)c2)cc1 (stereo not drawn),-0.96%
11,O=C(/C=C/c1cc(C(F)(F)F)ccc1F)N1CCC(CN2CCC(c3c[nH]c4ccccc34)CC2)CC1,-1.26%
12,COCCNCc1ccc(-c2ccc(CN(C(=O)Nc3ccccc3)C3CCN(Cc4ccccc4)CC3)cc2)cc1,5.08%
13,O=C(NC1CCC(CN2CCC(c3c[nH]c4ccccc34)CC2)CC1)c1cc2ccccc2s1 (stereo not drawn),-5.56% and 1.62%
14,CCOC(=O)c1c(C)n(C2CCCCCC2)c2cc(Br)c(O)cc12,4.54%
15,CC(=O)N(Cc1cccc(-c2ccc(CNCCc3ccccc3)cc2)c1)C1CCN(Cc2ccccc2)CC1,2.97%
16,O=C(/C=C/c1ccc(Cl)c(Cl)c1)N1CCC(CN2CCC(c3c[nH]c4ccc(O)cc34)CC2)CC1,4.21%
17,Cc1ccc2c(C3=CCN(CCCCC4(C)C(=O)Nc5ccccc54)CC3)c(C)[nH]c2c1 (stereo not drawn),-0.56%
18,CCC1(C)CC(CCNCc2ccccc2O)(c2ccc(F)cc2)CCO1 (stereo not drawn),-0.21%
19,NC(=O)c1ccc2[nH]cc(C3CCN(CC4CCC(NC(=O)/C=C/c5ccc(Cl)c(Cl)c5)CC4)CC3)c2c1 (stereo not drawn),0.5% and 1.58%
